Results filed as inconclusive are left out. Where a call stands in place of a potency, no number is given. Active and inactive are the calls of the source. Calls come from the whole dose curve; as a rule, active = well fitted activation curve with a large enough effect in the main read-out, with a control signal flat (not every such curve was filed as active); inconclusive = small, poorly fitted or top-dose-only effect, or effect the other way, or a change in a side signal; inactive = flat fitted curve, though single readings scatter.
Target: 3',5'-cyclic-AMP phosphodiesterase 4B (Homo sapiens) (UniProt Q07343)
Assay: qHTS Assay for Inhibitors of PDE-IV (AID 607)
Details: HEK293 ACTOne CNG channel cells, membrane potential fluorescence; series mostly up to 22.9 µM
Source text: NIH Chemical Genomics Center [NCGC]
NIH Molecular Libraries Screening Centers Network [MLSCN]
The cyclic nucleotide phosphodiesterases (PDEs) are proteins that catalyze hydrolysis of 3', 5'-cyclic nucleotides, such as cyclic adenosine monophosphate (cAMP) and cyclic guanosine monophosphate (cGMP), to their corresponding 5'-nucleotide monophosphates. These enzymes play an important role in controlling cellular concentrations of cyclic nucleotides and have a central role in a variety of intracellular signaling events. cAMP PDEs are emerging as a promising class of drug targets in asthma and cardiovascular disease therapeutic areas.
There are no commercially available cell-based screening assays for PDE inhibitors: currently biochemical assays are done using pure substrates (cAMP or cGMP) and purified recombinant PDE enzymes. As with other biochemical screens on intracellular targets, false positives and false negatives may result from issues involving cell membrane permeability, cellular metabolism, and the like.
Here we report the development of a cell-based screening assay for cAMP phosphodiesterase (PDE) inhibitors. The assay is based on the BD ACTOne# technology (BD Biosciences) which utilizes a modified cyclic nucleotide-gated channel (CNG) to monitor intracellular cAMP changes in live cells. The CNG channel is localized on the plasma membrane, and opens when the intracellular cAMP level increases, resulting in ion flux and cell membrane depolarization. The influx of cations through the CNG channel can be quantified using membrane potential (MP) dyes. We modified the BD ACTOne technology to allow the detection of PDE inhibitors, and performed an inhibitor screen for PDE-IV, which is expressed endogenously in HEK293 cells. We optimized this assay in homogeneous 1536-well plate assay format for high throughput screening.
NCGC Assay Protocol Summary:
The medium contained 10% FBS (Invitrogen), 2 mM L-glutamine, and 250 ug/ml G418 (Cellgro) and 1 ug/ml puromycin (Clontech). ACTOneTM parental cells (BD Biosciences) were maintained in the same medium without puromycin.
The activity of the CNG channel was measured by BD ACTOneTM membrane potential dye kit (BD Biosciences). Forskolin, a positive control for cAMP activation and RO 20-1724, a PDE inhibitor, were both purchased from Sigma and solublized in DMSO.
Sequence,Parameter,Value,Description
1,Reagent,3 uL,1000 cells/well 1536 TC treated Black plate
3,Compound,0.5 uL,Kalypsys dispense RO 20-1724 100 uM final [A]
4,Reagent,3 uL,BD membrane potential dye
6,Compound,23 nL,Final concentration was 0.7nM to 22.9uM
8,Detector,EX 535 / EM 590 [B],Envision
Footnotes: [A] The stock 2 mM RO 20-1724 PDE inhibitor was made in 10 % DMSO. Parental cell line received 10 uM forskolin + 100 uM RO. [B] Envsion settings: Bottom Excitation 535/20 nm top emission 590/20, gain of 150 and 5 flashes per well.
Keywords: PDE, PDE-IV, cytotoxicity, flourescence, MLSMR, MLSCN, NIH Roadmap, qHTS, NCGC

Sequence of 3',5'-cyclic-AMP phosphodiesterase 4B (Homo sapiens) (Q07343 whole entry, looked up): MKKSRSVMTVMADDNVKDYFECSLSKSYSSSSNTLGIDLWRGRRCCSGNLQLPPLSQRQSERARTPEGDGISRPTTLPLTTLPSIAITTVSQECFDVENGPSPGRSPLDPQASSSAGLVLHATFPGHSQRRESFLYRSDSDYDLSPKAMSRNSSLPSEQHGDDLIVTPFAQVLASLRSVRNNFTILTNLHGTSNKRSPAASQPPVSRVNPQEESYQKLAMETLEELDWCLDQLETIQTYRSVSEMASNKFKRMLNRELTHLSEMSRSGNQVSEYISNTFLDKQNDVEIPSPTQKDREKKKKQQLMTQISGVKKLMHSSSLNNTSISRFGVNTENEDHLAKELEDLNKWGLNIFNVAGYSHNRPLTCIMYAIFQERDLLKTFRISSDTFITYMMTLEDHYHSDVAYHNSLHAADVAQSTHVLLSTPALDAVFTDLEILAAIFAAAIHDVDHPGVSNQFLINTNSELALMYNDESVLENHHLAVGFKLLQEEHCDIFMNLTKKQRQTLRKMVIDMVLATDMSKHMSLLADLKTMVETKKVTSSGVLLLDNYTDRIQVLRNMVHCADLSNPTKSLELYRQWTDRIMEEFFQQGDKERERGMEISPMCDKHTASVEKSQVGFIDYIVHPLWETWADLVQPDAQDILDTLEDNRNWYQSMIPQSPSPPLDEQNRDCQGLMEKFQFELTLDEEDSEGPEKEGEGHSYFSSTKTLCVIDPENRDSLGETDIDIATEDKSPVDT

Compound | Potency
COc1ccccc1CN1CC[C@@]2(CCCN(C(=O)Oc3ccccc3)C2)C1 | inactive
C[N+]1(C)[C@@H]2CC[C@H]1CC(OC(=O)[C@@H](CO)c1ccccc1)C2 (stereo not given in full) | inactive
C[C@H]1CC[C@@H]2[C@@H](C)C(=O)O[C@H]3O[C@@]4(C)CC[C@H]1[C@@]32OO4 | inactive
CN1C(=O)CCS(=O)(=O)[C@@H]1c1ccc(Cl)cc1 | inactive
CN1CC[C@@]2(CCCN(C(=O)c3ccncc3)C2)C1 | inactive
COc1cc2c(cc1O)C[C@H]1c3c(cc(O)c(OC)c3-2)CCN1C | inactive
CN1CCc2cc3c(cc2[C@@H]1[C@@H]1OC(=O)c2c1ccc1c2OCO1)OCO3 | inactive
CN(C)[C@@H]1C(=O)C(C(N)=O)=C(O)[C@]2(O)C(=O)C3=C(O)c4c(O)cccc4[C@@](C)(O)[C@@H]3C[C@@H]12 | inactive
c1ccc(N2CC3(CCNCC3)C2)cc1 | inactive
C=C[C@H]1CN2CC[C@@H]1C[C@H]2[C@@H](O)c1ccnc2ccccc12 | inactive
C[C@@]12CCC(=O)C=C1C=C[C@H]1[C@H]3CC[C@](O)(CCC(=O)O)[C@]3(C)CC[C@@H]12 | inactive
N#C/C(=C\c1ccc(O)c(O)c1)C(N)=S | inactive
COc1cc2c3cc1Oc1cc(ccc1O)C[C@@H]1c4c(cc(OC)c(O)c4Oc4cccc(c4)C[C@H]3N(C)CC2)CC[N+]1(C)C | inactive
CN(C)[C@@H]1C(=O)C(C(N)=O)=C(O)[C@]2(O)C(=O)C3=C(O)c4c(O)cccc4[C@@](C)(O)[C@H]3[C@H](O)[C@@H]12 | inactive
COc1cc(C=C(C#N)C#N)cc(O)c1O | inactive
CN1CC[C@@]2(CCCN(C(=O)c3ccco3)C2)C1 | inactive
c1ccc(N2CCC3(CCNCC3)CC2)nc1 | inactive
CCN1C[C@@]2(COC)[C@H]3[C@@H](OC)[C@H]4C1[C@@]3([C@H](OC)C[C@@H]2O)[C@H]1C[C@@]2(O)[C@@H](OC(=O)c3ccccc3)[C@@H]1[C@@]4(OC(C)=O)[C@H](O)[C@@H]2OC | inactive
C[C@@]12CC(=O)[C@H]3[C@@H](CCC4=CC(=O)CC[C@]43C)[C@H]1CCC2=O | inactive
C[N+]1([O-])[C@@H]2CC(OC(=O)[C@@H](CO)c3ccccc3)C[C@@H]1[C@H]1O[C@H]12 (stereo not given in full) | inactive

Compound | Potency
COc1ccc(NC(=O)N2CCC3(CC2)CCN(C(=O)Oc2ccccc2)CC3)cc1 | inactive
O=C(Nc1ccccc1)N1CC[C@@]2(CCCNC2)C1 | inactive
CC(C)N(CC[C@@](C(N)=O)(c1ccccc1)c1ccccn1)C(C)C | inactive
O=[N+]([O-])O[C@H]1CO[C@H]2[C@H]1OC[C@@H]2O[N+](=O)[O-] | inactive
CCN1C[C@@]2(COC)CC[C@H](OC)[C@]34[C@@H]1[C@]1(OCO[C@@]15C[C@@H](OC)C1C[C@H]3[C@H]5[C@@H]1OC)[C@H](O)[C@@H]24 | inactive
C[C@H]1C(=O)O[C@@H]2CCN3CC=C(COC(=O)[C@@](C)(O)[C@@]1(C)O)[C@H]23 | inactive
C(#CCN1CCCC1)CN1CCCC1 | inactive
C=C[C@]12CN(C)[C@H]3C1[C@@]1(C(=O)Nc4ccccc41)[C@H]1C[C@H]2[C@H]3CO1 | inactive
CN1[C@@H]2CC[C@H]1CC(O)C2 (stereo not given in full) | inactive
CCC[C@@](C)(COC(N)=O)COC(=O)NC(C)C | inactive
O=C(Oc1ccccc1)N1CCC[C@@]2(CCN(Cc3cc(C(F)(F)F)cc(C(F)(F)F)c3)C2)C1 | inactive
C[C@H]1CN(C2CCC(C#N)(c3ccc(F)cc3)CC2)CC[C@@]1(C(=O)O)c1ccccc1 (stereo not given in full) | inactive
Clc1ccccc1-c1cncnc1NCCc1cnc[nH]1 | inactive
N#Cc1ccc(CN2CCCC3(CCN(C(=O)Oc4ccccc4)CC3)C2)cc1 | inactive
C#C[C@@]1(O)CC[C@@H]2[C@@H]3CCC4=CC(=O)CC[C@@]4(C)[C@H]3CC[C@]21C | inactive
O=C(O)CNCP(=O)(O)O | inactive
C=C1[C@@H]2C[C@@]3([C@H]1O)[C@H]1C[C@@H]4[C@@]5(C)CC[C@H](O)[C@]4([C@H]1N(CC)C5)[C@H]3C[C@H]2O | inactive
CN1CC[C@]2(C)c3cc(O)ccc3N(C)[C@@H]12 | inactive
COc1ccc(OC)c([C@H](O)[C@H](C)N)c1 | inactive
C/C=C1\C[N@@+]2(C)CC[C@@]34C(=C(C=O)[C@H]1C[C@H]32)Nc1ccccc14 | inactive

Source: PubChem BioAssay (NCATS)
